Experimental data from PubChem BioAssay (NCI).
About 83,000 compounds went through this panel and 20% of them were active in at least one assay; those are over-represented in the sample as a whole.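 For each line, cells grew in 96-well plates with the test compound present at a single concentration for 48 hours.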 The source made the active and inactive calls. The calls were made as follows: active = growth percent below 10; inactive = the rest.

What was measured:
Assay in all cases: NCI-60 one-dose screen, 48 h (100 = growth as untreated, 0 = no growth, -100 = all killed)
Settings in all cases: 10 µM unless noted
NCI-H23 lung = tested on: NCI-H23 lung
NCI-H226 lung = tested on: NCI-H226 lung
NCI-H322M lung = tested on: NCI-H322M lung
HOP-62 NSCLC = tested on: HOP-62 NSCLC
NCI-H460 lung = tested on: NCI-H460 lung
HOP-92 NSCLC = tested on: HOP-92 NSCLC
NCI-H522 lung = tested on: NCI-H522 lung
A549/ATCC NSCLC = tested on: A549/ATCC NSCLC
786-0 renal = tested on: 786-0 renal
COLO 205 colon = tested on: COLO 205 colon
DU-145 prostate = tested on: DU-145 prostate
K-562 leukemia = tested on: K-562 leukemia
MALME-3M melanoma = tested on: MALME-3M melanoma
MDA-MB-231 breast = tested on: MDA-MB-231 breast
RXF 393 renal = tested on: RXF 393 renal
SF-268 CNS = tested on: SF-268 CNS
SF-295 CNS = tested on: SF-295 CNS
SF-539 CNS = tested on: SF-539 CNS
UACC-257 melanoma = tested on: UACC-257 melanoma
M14 melanoma = tested on: M14 melanoma

Measured: growth

CCN1C(=O)N(CC)C2C1NN=c1s/c(=C\c3ccc([N+](=O)[O-])cc3)c(=O)n12 (stereo not given)
inactive: NCI-H23 lung 47% | NCI-H226 lung 66.8% | NCI-H322M lung 54.6% | HOP-62 NSCLC 42.6% | HOP-92 NSCLC 79.2% | A549/ATCC NSCLC 30.4% | 786-0 renal 44.1% | COLO 205 colon 13.3% | DU-145 prostate 19.9% | MALME-3M melanoma 45.7% | MDA-MB-231 breast 18.5% | SF-268 CNS 71.5% | SF-295 CNS 13.2% | UACC-257 melanoma 31.1% | M14 melanoma 12%
active: NCI-H460 lung 8.23% | NCI-H522 lung -0.229% | K-562 leukemia 9.56% | RXF 393 renal 2.89% | SF-539 CNS -7.87%

c1ccc2cc(Cn3cc[n+](Cc4ccc5ccccc5c4)c3)ccc2c1
active: HOP-92 NSCLC -13.3% | NCI-H522 lung -11.7% | COLO 205 colon -73.9% | UACC-257 melanoma -9.54%
inactive: NCI-H23 lung 41.6% | NCI-H226 lung 52.1% | NCI-H322M lung 62.8% | HOP-62 NSCLC 42.1% | NCI-H460 lung 39.6% | A549/ATCC NSCLC 67.6% | 786-0 renal 52.2% | DU-145 prostate 53.2% | K-562 leukemia 22.5% | MALME-3M melanoma 13.8% | MDA-MB-231 breast 18.7% | RXF 393 renal 35.1% | SF-268 CNS 32.1% | SF-295 CNS 70.3% | SF-539 CNS 50.2% | M14 melanoma 16.1%

Cc1ccccc1NC(=O)Cn1cc(CN2CCN(c3ccnc4cc(Cl)ccc34)CC2)nn1
inactive: NCI-H23 lung 99.2% | NCI-H226 lung 90.9% | NCI-H322M lung 103% | HOP-62 NSCLC 90.7% | NCI-H460 lung 98.6% | HOP-92 NSCLC 68.5% | NCI-H522 lung 102% | A549/ATCC NSCLC 106% | 786-0 renal 104% | COLO 205 colon 99% | DU-145 prostate 105% | K-562 leukemia 70% | MALME-3M melanoma 109% | MDA-MB-231 breast 83.1% | RXF 393 renal 102% | SF-268 CNS 92.6% | SF-295 CNS 100% | SF-539 CNS 97.8% | UACC-257 melanoma 109% | M14 melanoma 101%

Cc1c(C)c2c(c(C)c1OC(=O)CCC(=O)[O-])CCC(C)(CCCCCCCCCCC[P+](c1ccccc1)(c1ccccc1)c1ccccc1)O2 (stereo not given)
active: NCI-H23 lung -16.5% | NCI-H226 lung -6.94% | NCI-H322M lung 0.982% | HOP-62 NSCLC -67.7% | NCI-H460 lung -69% | HOP-92 NSCLC -82.7% | NCI-H522 lung -25.9% | A549/ATCC NSCLC -2.64% | 786-0 renal -49.7% | COLO 205 colon -52.9% | DU-145 prostate -54.1% | K-562 leukemia 6.14% | MALME-3M melanoma -83.6% | MDA-MB-231 breast -34.2% | RXF 393 renal -78.3% | SF-268 CNS -61.3% | SF-295 CNS -87.4% | SF-539 CNS -69.1% | UACC-257 melanoma -54.2% | M14 melanoma -60.3%

COc1ccc(-c2ccc(-c3ccc(C(=N)N)o3)o2)cc1
active: NCI-H460 lung 0.541% | NCI-H522 lung 1.71% | A549/ATCC NSCLC 1.8% | COLO 205 colon -45.8% | DU-145 prostate 6.23% | K-562 leukemia -9.69% | MDA-MB-231 breast 8.3%
inactive: NCI-H23 lung 35.6% | NCI-H226 lung 78.2% | NCI-H322M lung 56.1% | HOP-62 NSCLC 46.4% | HOP-92 NSCLC 27% | 786-0 renal 21.9% | MALME-3M melanoma 57.1% | RXF 393 renal 25.1% | SF-268 CNS 39.8% | SF-295 CNS 35.6% | SF-539 CNS 23% | UACC-257 melanoma 37.9% | M14 melanoma 35.1%

CCOc1ccc(-c2cc(C3(S(=O)(=O)c4ccc(C)cc4)CC=CC3)on2)cc1
inactive: NCI-H23 lung 73.2% | NCI-H226 lung 47.7% | NCI-H322M lung 96.4% | HOP-62 NSCLC 85.9% | NCI-H460 lung 91.1% | HOP-92 NSCLC 86.1% | NCI-H522 lung 70.6% | A549/ATCC NSCLC 92.8% | 786-0 renal 102% | COLO 205 colon 95.5% | DU-145 prostate 101% | K-562 leukemia 70.9% | MALME-3M melanoma 83.6% | MDA-MB-231 breast 91.8% | RXF 393 renal 93.6% | SF-268 CNS 98.6% | SF-295 CNS 90% | SF-539 CNS 98.6% | UACC-257 melanoma 74.9% | M14 melanoma 107%

CCn1c2ccccc2c2cc(C(O)c3cccc4ncccc34)ccc21 (stereo not given)
inactive: NCI-H226 lung 23.7% | NCI-H322M lung 34.8% | HOP-62 NSCLC 32.8% | NCI-H460 lung 10.1% | HOP-92 NSCLC 29.3% | A549/ATCC NSCLC 20.7% | MALME-3M melanoma 57.7% | MDA-MB-231 breast 24.3% | RXF 393 renal 40.6% | SF-268 CNS 28.6% | SF-295 CNS 18.4% | UACC-257 melanoma 70.8%
active: NCI-H23 lung -42.3% | NCI-H522 lung 8.82% | 786-0 renal 6.42% | COLO 205 colon -33.9% | DU-145 prostate 8.08% | K-562 leukemia 8.65% | SF-539 CNS 6.53% | M14 melanoma -4.81%

FC(F)(F)c1cc(N2CCCCC2)nc(NCCCNc2ccnc3cc(Cl)ccc23)n1
active: COLO 205 colon 7.41%
inactive: NCI-H23 lung 27.2% | NCI-H226 lung 73.6% | NCI-H322M lung 80% | HOP-62 NSCLC 73.5% | NCI-H460 lung 74.4% | HOP-92 NSCLC 32.9% | NCI-H522 lung 47.4% | A549/ATCC NSCLC 50.5% | 786-0 renal 59.7% | DU-145 prostate 81.8% | K-562 leukemia 11.2% | MALME-3M melanoma 72.7% | MDA-MB-231 breast 87.9% | RXF 393 renal 59.7% | SF-268 CNS 70.3% | SF-295 CNS 51.1% | SF-539 CNS 74.8% | UACC-257 melanoma 53.3% | M14 melanoma 70.9%

COC(=O)CCc1c(/C=C2\N=C(c3ccc[nH]3)C=C2OC)[nH]c(C)c1C(=O)OCc1ccccc1
active: HOP-62 NSCLC -3.97% | HOP-92 NSCLC -9.37% | NCI-H522 lung -20.3% | 786-0 renal -26.2% | COLO 205 colon 4.96% | K-562 leukemia 6.23% | MALME-3M melanoma -5.75% | MDA-MB-231 breast -12.6% | RXF 393 renal -15.9% | SF-295 CNS -30.4% | SF-539 CNS -16.9% | UACC-257 melanoma 9.69% | M14 melanoma -24.7%
inactive: NCI-H23 lung 20.4% | NCI-H226 lung 19.6% | NCI-H322M lung 55.9% | NCI-H460 lung 12.4% | A549/ATCC NSCLC 11.9% | DU-145 prostate 29.9% | SF-268 CNS 21.4%

CC(C)(C)n1cc(-c2ccnc(NCCNS(=O)(=O)c3ccc(Br)cc3)c2)c(-c2cccc(O)c2)n1
active: NCI-H460 lung 1.07% | COLO 205 colon -74.9% | K-562 leukemia 6.18%
inactive: NCI-H23 lung 35.2% | NCI-H226 lung 45.4% | NCI-H322M lung 62.7% | HOP-62 NSCLC 61.1% | HOP-92 NSCLC 18.5% | NCI-H522 lung 16.7% | A549/ATCC NSCLC 28.9% | 786-0 renal 21.2% | DU-145 prostate 49.8% | MALME-3M melanoma 20.1% | MDA-MB-231 breast 38.2% | RXF 393 renal 26.3% | SF-268 CNS 33.1% | SF-295 CNS 31.8% | SF-539 CNS 46.5% | UACC-257 melanoma 36% | M14 melanoma 21.9%

CNC(=O)c1cc(Oc2ccc3nc(NC(=O)NC(C)C)sc3c2)ccn1
inactive: NCI-H23 lung 87.5% | NCI-H226 lung 79.2% | NCI-H322M lung 95.2% | HOP-62 NSCLC 75.6% | NCI-H460 lung 86.8% | HOP-92 NSCLC 63.3% | NCI-H522 lung 59.3% | A549/ATCC NSCLC 64.3% | 786-0 renal 80.3% | COLO 205 colon 78.8% | DU-145 prostate 98.8% | MALME-3M melanoma 86.2% | MDA-MB-231 breast 79.5% | RXF 393 renal 95.4% | SF-268 CNS 89.8% | SF-295 CNS 77.5% | SF-539 CNS 76.9% | UACC-257 melanoma 73.7% | M14 melanoma 50.5%
active: K-562 leukemia 7.14%

CCC(=C(c1ccc(OCCN(CC)CC)cc1)c1ccc(OCCN(CC)CC)cc1)c1ccc(Cl)cc1
active: NCI-H322M lung -8.03% | HOP-62 NSCLC -27% | NCI-H460 lung -81.4% | NCI-H522 lung -39.4% | A549/ATCC NSCLC -75% | 786-0 renal -95.4% | COLO 205 colon -69% | DU-145 prostate -19.7% | K-562 leukemia 0.499% | MALME-3M melanoma -81.4% | MDA-MB-231 breast -81.7% | RXF 393 renal -54.3% | SF-268 CNS -4.01% | SF-295 CNS -68.5% | SF-539 CNS -90.3% | UACC-257 melanoma -65% | M14 melanoma -79%
inactive: NCI-H23 lung 68.7% | NCI-H226 lung 109% | HOP-92 NSCLC 33.5%

CCOC(=O)c1c(C)c2c(n1Cc1ccccc1)CSc1cc(C#N)c(=O)[nH]c1-2
active: HOP-92 NSCLC -18.5% [100 µM]
inactive: NCI-H23 lung 72.6% [100 µM] | NCI-H226 lung 89.6% [100 µM] | NCI-H322M lung 78.6% [100 µM] | HOP-62 NSCLC 58.7% [100 µM] | NCI-H460 lung 67% [100 µM] | NCI-H522 lung 87% [100 µM] | A549/ATCC NSCLC 75.1% [100 µM] | 786-0 renal 19.8% [100 µM] | COLO 205 colon 60.4% [100 µM] | DU-145 prostate 83.9% [100 µM] | K-562 leukemia 75.5% [100 µM] | MALME-3M melanoma 55% [100 µM] | MDA-MB-231 breast 54.8% [100 µM] | RXF 393 renal 26.6% [100 µM] | SF-268 CNS 67.5% [100 µM] | SF-295 CNS 43.6% [100 µM] | SF-539 CNS 52.6% [100 µM] | UACC-257 melanoma 121% [100 µM] | M14 melanoma 90.4% [100 µM]

COc1ccc(N2C(=O)/C(=C/C(Cl)=C/c3ccc([N+](=O)[O-])cc3)SC2=S)cc1
inactive: NCI-H322M lung 31.2% | MALME-3M melanoma 26.4% | SF-268 CNS 12.3% | UACC-257 melanoma 48.2% | M14 melanoma 12.3%
active: NCI-H23 lung -1.85% | NCI-H226 lung -31% | HOP-62 NSCLC -9.71% | NCI-H460 lung 0.356% | HOP-92 NSCLC -33.8% | NCI-H522 lung -42.5% | A549/ATCC NSCLC -0.282% | 786-0 renal -77.7% | COLO 205 colon -36% | DU-145 prostate 5.02% | K-562 leukemia 0.935% | MDA-MB-231 breast 7.73% | RXF 393 renal -77.9% | SF-295 CNS -32.1% | SF-539 CNS -22.8%
